Hits are enriched below; roughly 19% of the tested compounds scored in any of these assays.
IL1B secr inh = qHTS for Inhibitors of Inflammasome Signaling: IL-1-beta AlphaLISA Primary Screen | THP-1 LPS/ATP IL-1B secretion, AlphaLISA, 16 h; hits give low values | activity change, % at 57.5 µM | hit rate 4.7% among 360,000; in the data active means activity change below about -50%; inconclusive means mostly about -30% to -49%
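THP-1 cells pretreated 1 hr with compounds (up to 57.5 uM final), then stimulated with LPS (250 ng/mL final) plus ATP (1.25 mM final); secreted IL-1B measured by AlphaLISA after 16 hr, decreased signal indicating inhibition.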
DT40 TDP1 no CPT = qHTS for Inhibitors of human tyrosyl-DNA phosphodiesterase 1 (TDP1): qHTS in cells in absence of CPT; AID 686978, 2013; hit rate 15% among 420,000; DT40 Tdp1-/- hTDP1 cells, no CPT, ATP luminescence, 48 h; Potency, µM (top dose mostly 46.2 µM), usual class: inhibitors; further: nearly all actives have a fitted effect of over 55% in size
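Cells were dispensed at 400 per well, compounds added by pin tool, plates incubated ≥48 hr at 37 °C, then CellTiter-Glo added for 30 min at room temperature before luminescence reading. Line: DT40 Tdp1-/- complemented with hTDP1; camptothecin omitted.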
TDP1 cell CPT = qHTS for Inhibitors of human tyrosyl-DNA phosphodiesterase 1 (TDP1): qHTS in cells in presence of CPT. chicken DT40 Tdp1-/-;hTDP1 cells + 20 nM CPT, ATP luminescence, 48 h. AID 686979, 2013. hit rate 12% among 420,000. Potency, µM (top dose mostly 46.2 µM), hits mostly inhibitors; further: nearly all actives have a fitted effect of over 55% in size
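Cell growth measured by CellTiter-Glo luminescence after a minimum 48 h, 37 C compound exposure with 20 nM CPT in Tdp1-knockout DT40 cells stably expressing hTDP1, seeded 400/well; qHTS titration format.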
HT1080-NT tox = qHTS for induction of synthetic lethality in tumor cells producing 2HG: qHTS for the HT-1080-NT fibrosarcoma cell line; HT-1080-NT fibrosarcoma viability, CellTiter-Glo ATP luminescence, 48 h; Potency, µM (series often up to 46.1 µM), usual class: cytotoxic; hit rate 1.6% among 360,000;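 further: NT is the 2HG producing partner of a matched IDH1 knockdown line; nearly all actives have a fitted effect of over 55% in size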
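Viability by CellTiter-Glo luminescence after 48 h compound exposure at 37C of HT-1080-NT cells (750/well, RPMI, 5% FBS). % activity scaled between DMSO wells and medium-only wells, then curve-fitted and categorized by curve class.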
uPA generation = qHTS for Inhibitors of Cell Surface uPA Generation | cell surface uPA generation assay, qHTS | Potency, µM (series often up to 38.3 µM), actives largely listed as inhibitors | hit rate 0.31% among 330,000 | AID 540303, 2011; active means well fitted inhibition curve with a large enough effect; inconclusive means small, poorly fitted or top-dose-only effect; inactive means no such curve, though single readings can be large or run the other way; tested in mouse RAW 264.7 cells; further: nearly all actives have a fitted effect of over 55% in size
HT1080 IDH1KD tx = qHTS for induction of synthetic lethality in tumor cells producing 2HG: qHTS for the HT-1080-IDH1KD cell line; Potency, µM (top dose mostly 46.1 µM), hits mostly cytotoxic; hit rate 2% among 360,000; AID 686971, 2013; HT-1080 IDH1 knockdown viability, ATP luminescence, 48 h
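Cytotoxicity counter-line: IDH1KD HT-1080, 48 h, CellTiter-Glo. Curves classed by r2, magnitude and activity.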
Numbers stand for hits; i = inactive; ? = inconclusive; nt = no result shown; ! = not active in a repeat. Unless noted, the call rests on the fitted dose curve; in most records, active means well fitted curve in the direction sought with a large enough effect; inconclusive means small, poorly fitted or top-dose-only effect, or another doubt; inactive means no such curve, though single readings can be large; an effect the other way counts as inactive or inconclusive.

SMILES	IL1B secr inh	DT40 TDP1 no CPT	TDP1 cell CPT	HT1080-NT tox	uPA generation	HT1080 IDH1KD tx
CCCOc1ccccc1OCC(=O)Nc1cccc(S(=O)(=O)NC2=NCCC2)c1	i	14.6µM	?	i	i	i
Cc1ccc(S(=O)(=O)c2[nH]c(-c3ccccc3)nc2SCC(=O)O)cc1	nt	i	i	nt	nt	nt
CCCCOCCCNC(=O)C[C@@H]1C[C@@]2(C(=O)OC)CCCCC=C2N(Cc2cccc3ccccc23)C1=O	-51	21µM	?	?	nt	?
COc1ccc2[nH]c(O)c(N=NC(=O)Cc3cccs3)c2c1	i	?	?	i	i	i
O=C(NCCc1cccnc1)C1CCC(=O)N(Cc2ccc(Cl)cc2)C1 (stereo not drawn)	i	i	i	i	i	i
O=C(c1ccccc1-c1ccccc1)N1CCN(c2ccccn2)CC1	i	2.6µM	3.3µM	5.8µM	i	6.5µM
Cc1nc(N)sc1-c1csc(Nc2ccccc2)n1	i	?	?	i	i	i
CCN(CC(=O)NC1CCS(=O)(=O)C1)C(C)C(=O)Nc1ccc(F)cc1 (stereo not drawn)	i	i	i	i	i	i
Cc1cc(Br)ccc1NC(=O)CN(C)C(=O)COc1cccc2c1OC(C)(C)C2	i	i	i	i	i	i
O=C1CS(=O)(=O)N(Cc2cccc(F)c2)c2ccc(Br)cc21	i	?	?	?	i	?
COc1cc2c(c(OC)c1OC)C(c1ccc3c(c1)OCO3)CC(=O)O2 (stereo not drawn)	i	i	i	i	i	i
CC(C)(C)c1ccc(C(=O)N/N=C/c2cccc(Cl)c2)cc1	?	16µM	?	?	nt	?
COc1ccc([C@H]2CC(=O)C=C(c3ccc(O)cc3)C2)cc1OC	i	21µM	?	i	?	i
O=CN1CCCN(C(=O)c2cc(NC(=O)c3ccccc3)cc3ncn(C4CCCC4)c23)CC1	nt	i	i	nt	nt	nt
Cc1ccc(S(=O)(=O)c2nc(-c3ccccc3)oc2N2CCCC2)cc1	i	i	i	i	i	i
Cn1c(Sc2ccc(Cl)cc2)c(C=O)c2ccccc21	-81.0	20.6µM	?	?	i	?
CCc1ccc(/C=N/NC(=O)c2cc(C3CC3)nc3ccccc23)s1	i	2.31µM	4.61µM	?	i	1.84µM
COc1cc(/C=C/C(=O)O)cc(OC)c1O	i	i	i	i	i	i
COc1cc(NC(=O)COc2ccc(-n3ccnc3)cc2)cc(OC)c1	-106	?	?	i	i	i
O=C(NCc1ccncc1)c1cccc(S(=O)(=O)Nc2ccc(F)cc2)c1	i	?	?	i	i	i
O=C(NCc1ccccn1)C1CC(c2ccccc2O)=NO1 (stereo not drawn)	i	i	i	i	i	i
COC(=O)c1c(-c2cccnc2)csc1NC(=O)c1ccc2c(c1)OCO2	i	23.1µM	?	i	i	i
CN(CCCC(=O)Nc1ccncc1)S(=O)(=O)c1ccc(Cl)cc1	i	23µM	16µM	i	i	i
COCCNC(=O)CN(c1cc(C(F)(F)F)ccc1Cl)S(C)(=O)=O	i	i	i	i	i	i
C#CCn1c(=NC(=O)c2ccc(Br)s2)sc2cc(NC(C)=O)ccc21	i	i	i	i	i	i
SMILES	IL1B secr inh	DT40 TDP1 no CPT	TDP1 cell CPT	HT1080-NT tox	uPA generation	HT1080 IDH1KD tx
CCN1C(=O)[C@H]2[C@@H](c3ccc(-c4cc(C(C)=O)cs4)cc3)N3CCC[C@@]3(C(=O)OC)[C@H]2C1=O	i	23.1µM	?	i	i	i
CCOC(=O)C(=C1Nc2ccccc2N1)n1c(-c2cccnc2)nc2ccccc21	i	?	11.6µM	i	nt	i
COc1ccc(C2=NO[C@@H]3C(=O)N(c4ccc(C)cc4C)C(=O)[C@H]23)cc1OC	i	?	26µM	i	i	i
COC(=O)Cn1c2ccc(F)cc2c2nc(C)sc21	i	i	i	i	i	i
CCOC(=O)c1cc(-c2ccc(F)cc2)n(CCC(=O)Nc2cc(OC)cc(OC)c2)c1C	nt	16.4µM	14.6µM	nt	nt	nt
CCCc1cc(=O)oc2c(C)c(OCC(=O)Nc3ccc(CN4CCOCC4)cc3)ccc12	i	?	15µM	i	i	i
CCN(Cc1ccccc1)S(=O)(=O)c1ccc(C(=O)N(CCCN(C)C)c2nc3c(C)c(C)ccc3s2)cc1	-84.0	16.4µM	?	?	i	18.4µM
Cc1nn(C)c2c1c(-c1ccccc1)cc(=O)n2Cc1ccc(Cl)cc1	nt	i	i	nt	nt	nt
C/C=C/C(=O)N[C@@H]1c2ccccc2CC[C@@H]1OCc1ccccc1	i	i	i	i	?	i
Cc1cc(OC(=O)c2cc(C(F)(F)F)cc(C(F)(F)F)c2)c([N+](=O)[O-])c(=O)[nH]1	i	i	i	i	i	i
Cc1cnc(NC(=O)c2nn(C)cc2[N+](=O)[O-])s1	-93.9	i	i	?	i	?
O=C(COc1ccc(Br)cc1)Nc1ccc(N2CCOCC2)cc1N1CCOCC1	i	i	i	i	i	i
COc1ccc(/C=C/C(=O)NC(=S)Nc2ccc(C(=O)O)cc2)cc1	i	i	i	i	i	i
Cc1cc(C(=O)Nc2cccc(S(=O)(=O)N3CCCCC3)c2)c2ccccc2n1	i	?	?	i	i	i
Cc1cccc(NC(=O)N2CCCC(CNC(=O)c3ccccc3Cl)C2)c1C (stereo not drawn)	i	i	i	i	i	i
COc1cccc(C(=O)Nc2ccc(F)cc2F)c1	i	i	i	i	i	i
CCCCOCCCNC(=O)C[C@@H]1C[C@@]2(C(=O)OC)CCCCC=C2N(Cc2ccccc2)C1=O	i	13µM	18µM	i	nt	i
COc1ccc(C2=NOC(C(=O)NCc3cccs3)C2)cc1 (stereo not drawn)	i	2.9µM	5.2µM	?	i	5.2µM
CC(C)c1c(O)ccc2c1CC[C@H]1C(C)(C)CCC[C@]21C	?	?	13µM	?	i	?
CC(C)CCn1c(=O)c2ccccc2c2ccccc2c1=O	i	?	i	i	i	i
CC(C(=O)NC1CCCc2ccccc21)N1CCN(c2ccc(F)cc2)CC1 (stereo not drawn)	i	16.4µM	?	i	i	i
COc1ccc(/C=N\Nc2ncc(F)c(N3CCOCC3)n2)cc1OC	i	?	i	i	i	i
COc1ccc(Cl)cc1NC(=O)c1c(C(=O)Nc2cccc(C)c2C)sc2nc(C)cc(=O)n12	nt	21µM	?	nt	nt	nt
Cc1nc(SCC(=O)Nc2ccccc2Cl)cc(-c2ccccc2)n1	nt	i	i	nt	nt	nt
O=c1[nH]c(COc2ccccc2)nc2ccccc12	i	?	21µM	i	?	i
